High-throughput results deposited in PubChem BioAssay by Broad Institute.
MITF act = MITF TRPM1 promoter activation in melanoma cells | SK-MEL-5 TRPM1-promoter luciferase, 24 h; % of positive control, neutral wells = 0 | activation, % at 12.5 µM | 0.75% of 300,000 active;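 active = mean activation of at least 80% with every replicate also reaching 80%; inconclusive = mean reaches 80% but some replicate falls short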;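 also: 0% = neutral control wells and 100% = parthenolide positive control wells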
Wnt act = Wnt/beta-catenin pathway activation; Wnt/beta-catenin reporter cell assay, activator, plate reader; activation, % at 9.35 µM; 1.2% of 300,000 active; AID 743398; in the data active = activation above about 30%, passing the limit was not always enough; inconclusive = no clear call, values can overlap the other calls;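 also: 0% = neutral control wells and 100% = positive control wells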
esBAF inh = blocks esBAF chromatin remodeling in mouse ES cells; reporter increase, % at 12.5 µM; Bmi1-luciferase knock-in reporter, 24 h; 100% = twice the neutral-well signal; 2% of 350,000 active; in the data active = activation above about 40%; inconclusive = no clear call, values can overlap the other calls;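 also: 0% = median of the plate's neutral control wells and 100% = double that signal; a rise in the Bmi1 reporter signal indicates esBAF inhibition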
N-glyco inh = blocks N-linked glycosylation in D54 reporter cells; D54 ERlucT glycosylation luciferase reporter, 24 h; percent of 100 nM tunicamycin response; AID 588692; 0.23% of 360,000 active; reporter increase, % at 12.5 µM;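 active = mean luciferase reporter signal, scaled so untreated is 0 and the glycosylation-blocking control 100, at or above a set limit in every replicate; inconclusive = mean reaches the limit but not every replicate does; inactive = mean below the limit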;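 also: luciferase carries N-glycosylation sites so blocking glycosylation raises the light; 0% = median of neutral control wells and 100% = median of 100 nM tunicamycin wells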
PvdQ acylase = blocks Pseudomonas aeruginosa PvdQ acylase activity | purified PvdQ acylase, fluorescence plate reader | inhibition, % at 10 µM | 0.063% of 340,000 active; in the data active = inhibition above about 30%, passing the limit was not always enough; inconclusive = no clear call, values can overlap the other calls;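 also: 0% = vehicle neutral wells and 100% = reference inhibitor wells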
Vif imaging = blocks HIV Vif function; HEK293T cells, Vif self-association by quenched fluorescence, imaging, 24 h; inhibition, % at 7.49 µM; 0.35% of 340,000 active; AID 602346; in the data active = inhibition above about 50%, passing the limit was not always enough; inconclusive = no clear call, values can overlap the other calls; inactive = below about 31%
An asterisk follows results filed as active; ? = inconclusive; . = no result given; + = active, no number. Only some compounds are listed: those with a hit (about 2.9% of all), similar ones and a draw of the others.

SMILES	MITF act	Wnt act	esBAF inh	N-glyco inh	PvdQ acylase	Vif imaging
O=C(NCC[C@H]1CC[C@@H](NS(=O)(=O)c2ccc(Cl)cc2)[C@@H](CO)O1)c1ccc2c(c1)OCO2	.	.	6.5	.	.	.
CCOc1ccc(C(C)=O)cc1COC(=O)c1cc([N+](=O)[O-])ccc1N1CCOCC1	-10.3	-5.9	-2.5	5.3	-4.8	71.4*
Nc1cc2c(cc1Cl)-c1ccc(Cl)cc1C2	.	6.1	58.9*	2.3	.	-3.1
O=C(Cn1cc2c(n1)CCCC2)Nc1cc(-c2cccc(Cl)c2)no1	.	5.6	50.6*	2.0	-11.0	0.0
N#CCn1c(C2CCCCC2)nc2ccccc2c1=O	9.6	23.6	-1.2	-0.8	35.1*	36.0
Nc1ccc(O)c(-c2nc3ccccc3s2)c1	0.5	2.0	31.1	-0.7	-7.5	5.7
O=C(C1CC1)N1[C@@H]2CN(S(=O)(=O)c3ccccc3)c3ccccc3[C@@H]2[C@@H]1CO	.	.	-3.6	.	.	.
Cc1ccc(NC(=O)CCNC(=O)c2ccc([N+](=O)[O-])cc2)cc1S(=O)(=O)N(C)C	-3.5	-0.6	.	0.3	4.3	-8.4
O=C(Nc1ccc2c(c1)CCC2)c1cc(F)cc(F)c1	83.4*	0.8	47.4*	1.2	-4.8	3.1
Cc1noc(C)c1NC(=O)N(C)C[C@H]1Oc2ccc(NC(=O)CCN3CCOCC3)cc2CC(=O)N([C@@H](C)CO)C[C@H]1C	.	.	-1.2	.	.	.
COc1ccc(Nc2nc(C)c3ccccc3n2)cc1	60.2	.	75.4*	0.0	-7.9	-5.6
O=C(c1cc(-c2cccc(O)c2)on1)N1CCCCCC1	93.3*	37.1*	36.4	-8.3	-8.7	-2.3
C[C@@H]1CN([C@H](C)CO)C(=O)c2cc(C3=CCCCC3)cnc2O[C@@H]1CN(C)C(=O)Nc1cccc(F)c1	.	.	10.7	.	.	.
O=C(CSc1nnc(Nc2ccccc2F)s1)Nc1cccc(S(=O)(=O)N2CCCCC2)c1	30.1	20.3	42.9*	-2.7	2.8	-11.8
Cc1cc(C)c2nc(NCc3ccccc3O)sc2c1	94.8*	16.2	44.8*	0.3	-20.6	-4.3
CCCNC(=O)N1C[C@@H](O)COC[C@H]2O[C@@H](CC(=O)N3CCOCC3)CC[C@@H]21	.	.	-0.3	.	.	.
O=Cc1ccc(-n2cncn2)cc1	8.7	-7.5	.	1.5	-9.3	6.4
CO[C@H]1CN(C)C(=O)c2ccc(NC(=O)Cc3ccccc3)cc2OC[C@@H](C)N(C)C[C@@H]1C	.	.	1.1	.	.	.
CO[C@H]1CN(C)C(=O)c2ccc(NC(=O)c3cnccn3)cc2OC[C@@H](C)N(C)C[C@H]1C	.	.	-4.0	.	.	.
CCN(CC)C(=S)SCC(=O)c1ccccc1	.	.	54.9*	-6.7	4.4	9.4
CC(Oc1ccc2c(c1)c1ccnc3c4ccccc4c(=O)n2c13)C(=O)NCCN1CCOCC1 (stereo not drawn)	.	-0.3	31.1	73.8*	19.8	-19.7
COc1ccccc1OCc1ccc(C(=O)NCc2cccnc2)o1	6.7	-5.2	-10.1	-1.3	-11.5	.
Cc1noc(C)c1NC(=O)N(C)C[C@@H]1OCCCC[C@@H](C)Oc2ccc(NC(=O)Nc3ccc(F)cc3)cc2C(=O)N([C@H](C)CO)C[C@H]1C	.	.	5.6	.	.	.
CC(C)Nc1c(N)c(=O)oc2ccccc12	.	.	3.2	0.6	-10.1	58.7*
CC=Cc1ccc2n(c1=O)C[C@H]1[C@H](CO)[C@@H](C(=O)N(C)C)[C@@H]2N1C(=O)c1ccc(F)cc1 (mixture of isomers)	.	.	4.9	.	.	.
SMILES	MITF act	Wnt act	esBAF inh	N-glyco inh	PvdQ acylase	Vif imaging
CCOC(=O)Cc1csc(NC(=O)Nc2ccc(Cl)cc2)n1	-1.3	3.2	.	-0.7	-19.6	-4.8
Cc1nc2ccc(-c3nc4ccccc4[nH]3)cc2[nH]1	54.6	?	.	-4.7	-9.3	-1.4
CN1C(=O)c2cc(NC(=O)c3cnccn3)ccc2OC[C@H]2O[C@H](CC(=O)O)CC[C@H]21	.	.	-4.3	.	.	.
CCCN(C)C[C@H]1OCc2cnnn2CCCC(=O)N([C@@H](C)CO)C[C@@H]1C	.	.	-1.9	.	.	.
COc1ccc(/C=C/c2cc(O)cc(OC3OC(CO)C(O)C(O)C3O)c2)cc1 (stereo not drawn)	116.8*	49.4*	-34.0	-3.6	6.8	-2.5
O=C(N=Nc1c(O)[nH]c2ccccc12)c1cc(NS(=O)(=O)c2cccs2)cc(NS(=O)(=O)c2cccs2)c1	-13.6	-1.3	.	0.7	-7.8	13.6
COc1cc(-c2ccc3c(=O)c4ccccc4n(C)c3c2)cc(OC)c1OC	11.1	8.2	13.0	11.1	-19.1	-1.8
CC(=O)c1cccc(Nc2ccc(Br)cc2)c1	.	17.7	53.8*	-3.8	.	4.4
CCOC(=O)c1cc(-c2ccc(N)cc2)sc1N	48.6	.	4.8	-5.2	-11.6	?
CCOC(=O)C(=NC(C)C)NNc1cc(Cl)ccc1Cl	-8.6	39.8*	.	0.4	-5.8	2.5
c1cnc2cc(-c3ccsc3)ncc2c1	41.8	27.4	21.9	4.2	-2.4	0.6
O=C(C[C@H]1C[C@@H]2c3cc(NS(=O)(=O)c4ccc(F)cc4)ccc3O[C@@H]2[C@H](CO)O1)NC1CCCC1	.	.	-0.2	.	.	.
N#CC1CC(c2ccccc2)=NN1c1ccccc1[N+](=O)[O-] (stereo not drawn)	14.0	9.7	51.7*	-3.3	7.0	2.3
CCOC(=O)C1(Cc2ccccc2)CCCN(C(=O)c2cnn(CC)c2)C1 (stereo not drawn)	90.9*	24.0	65.2*	-0.8	-13.5	7.5
CCNC(=O)Nc1ccc2c(c1)C(=O)N(C)[C@@H]1CC[C@@H](CC(=O)N[C@H](C)c3ccccc3)O[C@H]1CO2	.	.	-2.1	.	.	.
CO[C@H]1CN(C)C(=O)c2cc(NS(=O)(=O)c3ccc(Oc4ccccc4)cc3)ccc2OC[C@@H](C)NC[C@@H]1C	.	.	-0.5	.	.	.
C[C@@H]1CN([C@@H](C)CO)C(=O)c2cc(-c3ccccc3)cnc2O[C@H]1CN(C)C(=O)Cc1ccccn1	.	.	4.8	.	.	.
Nc1cccc(C(=O)OCC(=O)Nc2cccc3c2C(=O)c2ccccc2C3=O)c1	-18.3	-1.2	.	4.5	4.9	19.7
Cc1cccnc1NC(=O)Nc1ccc(F)cc1	40.0	0.2	51.2*	2.1	-2.5	12.2
N#Cc1c(NC(=O)c2cnn3cccnc23)sc2c1CCCC2	46.3	23.8	42.0*	3.4	-0.6	1.6
C(/C=C/c1ccco1)=N/N1CCN(c2ccccc2)CC1	113.0*	.	25.1	1.8	-10.9	.
OC[C@@H]1Nc2ccc(C#Cc3ccc(F)cc3)cc2[C@H]2[C@@H]1CCN2Cc1ccc2c(c1)OCO2	.	.	-3.2	.	.	.
Brc1ccc(N=NNc2ccccc2)cc1	49.4	16.5	53.5*	0.8	2.8	8.3
O=C(/C=C\Nc1ccc2c(c1)OCO2)c1ccc(Cl)s1	53.6	0.5	51.9*	-3.2	-4.3	14.3
C[C@H]1CN([C@@H](C)CO)C(=O)c2cccc(NC(=O)C3CC3)c2O[C@@H]1CN(C)Cc1ccccc1	.	.	0.1	.	.	.
COc1cc(C)ccc1OCc1cc(C(=O)NCc2ccncc2)no1	74.8	?	51.7*	-0.3	-3.8	-3.4
S=C(c1c[nH]c2ccccc12)N1CCCC1	-0.7	-0.7	-10.6	0.5	-4.3	1.2
COC(=O)CN1C(=O)S/C(=C/c2cc(C)n(C)c2C)C1=O	69.5	?	56.6*	-3.6	5.6	-4.7
